KB-V1 cytotox: kills drug-selected multidrug resistant KB-V1 cells; KB-V1 MDR cells viability, CellTiter-Glo, 72 h; Potency, µM (doses to about 46.1 µM), most hits filed as cytotoxic; 400,000 tested, 3.4% active; AID 1347076; further: on the % scale 0 is the no-effect control and ±100 the full control effect; nearly all actives have a fitted effect of over 60% in size
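KB-V1 cells (P-gp-expressing MDR subline of KB-3-1) in phenol-red-free DMEM with 10% FBS were exposed to library compounds over a concentration series for 72 h at 37 degrees C. Viability read by CellTiter-Glo luminescence; concentration-effect curves fitted after normalization.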
MCF10A rerep: induces DNA re-replication in MCF 10a normal breast cells | AID 624296 | 350,000 tested, 2.9% active | MCF 10A DNA re-replication, Hoechst nuclear intensity, 48 h | Potency, µM (top dose mostly 46.1 µM), without a hit: at the highest dose activity, positive = re-replication, actives largely listed as activators; further: % of control where 0% means no effect; nearly all actives have a fitted effect of over 50% in size
HT1080 IDH1KD tx: toxicity to HT-1080 IDH1 knockdown cells (counter line) | HT-1080 IDH1 knockdown viability, ATP luminescence, 48 h | Potency, µM (highest dose often 46.1 µM), inactives show at the highest dose activity, negative = toxicity, hits mostly cytotoxic | 360,000 tested, 2% active;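 further: 0% = DMSO wells and -100% = cell-free medium wells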
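IDH1KD HT-1080 cells, 750/well, RPMI + 5% FBS; compound pinned after 2 h settling; 48 h, 37 °C; CellTiter-Glo luminescence; % activity normalised to DMSO and no-cell wells; curves fitted, classed by r2 and efficacy.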
HT1080NT lethal: kills 2HG-producing HT-1080-NT fibrosarcoma cells. HT-1080-NT fibrosarcoma viability, CellTiter-Glo ATP luminescence, 48 h. Potency, µM (top dose mostly 46.1 µM), without a hit: at the highest dose activity, negative = less viability, actives largely listed as cytotoxic. 360,000 tested, 1.6% active;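 further: NT is the 2HG producing partner of a matched IDH1 knockdown line; 0% = DMSO-treated cells and -100% = media-only wells without cells; nearly all actives have a fitted effect of over 55% in size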
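Toxicity toward the 2HG-producing NT line was scored as %Activity, normalised to DMSO and no-cell wells, from CellTiter-Glo luminescence after 48 hours' treatment.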
KB-3-1 cytotox: kills parental KB-3-1 adenocarcinoma cells; Potency, µM (titrated, usually from 46.1 µM), most hits filed as cytotoxic; 400,000 tested, 1.4% active; AID 1347075; KB-3-1 viability, CellTiter-Glo ATP luminescence, 72 h; further: on the % scale 0 is the no-effect control and ±100 the full control effect; nearly all actives have a fitted effect of over 60% in size
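Using CellTiter-Glo luminescence, growth of non-resistant KB-3-1 adenocarcinoma cells is assessed 72 h after pin-tool compound addition at 37 °C. Normalized responses across the concentration series yield fitted curves.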
SW480 rereplic: induces DNA re-replication in SW480 colon adenocarcinoma cells. SW480 DNA re-replication, Hoechst DNA content imaging, 48 h. Potency, µM (series often up to 46.1 µM), for the others: top-dose re-replication activation, hits mostly activators. 340,000 tested, 1.8% active. AID 624297; further: % of control where 0% means no effect; nearly all actives have a fitted effect of over 55% in size
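Per well, 250 cells were exposed to pinned compound for 48 hr. Nuclear DNA was visualised with Hoechst (40 min, 37 C) and total object intensity recorded by fluorescence scanning.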
Numbers without * were called inactive; i = inactive; u = inconclusive; x = no result given; [ ] = another dose, or the depositor's remark. An excerpt weighted towards active compounds, which were near 8% of everything screened. The call rests on the fitted dose curve; in most records, active means well fitted curve in the direction sought with a large enough effect; inconclusive means small, poorly fitted or top-dose-only effect, or another doubt; inactive means no such curve, though single readings can be large; an effect the other way counts as inactive or inconclusive. Potency means the concentration at half of the fitted maximal effect.

SMILES | KB-V1 cytotox | MCF10A rerep | HT1080 IDH1KD tx | HT1080NT lethal | KB-3-1 cytotox | SW480 rereplic
Cc1ccc2nc(SCc3ccc([N+](=O)[O-])cc3)nc(C)c2c1 | i | 10% | 6% | 13% | u | -3%
CCOC(=O)c1cc(-c2ccccc2)n(-c2cccc(C(=O)Nc3cccc(SC)c3)c2)c1C | i | x | x | x | i | x
COC(=O)c1ccc(N/N=C/c2cc([N+](=O)[O-])cc(OC)c2O)cc1 | i | 11% | -4% | -22% | i | -14%
COc1cc(/C=N/Nc2nc(Nc3ccccc3)nc(-n3nc(C)cc3C)n2)cc(OC)c1OC | 7.3µM* | 15µM* | 15µM* | u | u | u
Cc1ccc(C)c(N2CCN(CCCNC(=O)Cn3c(-c4cccs4)cc4ccccc43)CC2)c1 | i | x | x | x | i | x
O=C(NCC1CCCO1)c1nc2c(nnn2Cc2ccc(F)cc2)c(=O)[nH]1 (stereo not given) | i | 19% | -7% | 0% | i | -9%
CCOC(=O)C(=CNc1cc(C)nn1-c1ccccc1)C(=O)OCC | 4.6µM* | -5% | -25% | -15% | i | -1%
Cc1cc([N+](=O)[O-])ccc1-c1ccc(C2Nc3ccccc3C(=O)N2O)o1 (stereo not given) | i | 10µM* | 7.1µM* | u | 23µM* | u
S=C(NCCCN1CCOCC1)N1CCN(c2nc(-c3ccc(Cl)cc3)cs2)CC1 | i | u | u | u | u | u
CCCCn1c(NC(C)=O)c(C#N)c2nc3ccccc3nc21 | i | u | -6% | -4% | i | 16%
O=NN(CCc1ccncc1)c1ccc(OCc2ccccc2)cc1 | 3.3µM* | u | -21% | -19% | i | 0%
Cc1ccnc(NC(=O)C2CCN(S(=O)(=O)c3ccc(Cl)c(C(F)(F)F)c3)CC2)c1 | u | 20% | 16% | -5% | i | 19%
COc1ccc2[nH]cc(CCCN3C(=O)c4ccccc4C3=O)c2c1 | 23µM* | u | -21% | -15% | i | u
CC(C)Cc1ccc(C(C)C(N)=Nc2ccc(O)cc2)cc1 (stereo not given) | u | u | 21µM* | u | u | u
O=C(N/N=C/c1c[nH]c2ccccc12)C1COc2ccccc2O1 (stereo not given) | 2.6µM* | 21µM* | 5.8µM* | 3.7µM* | 5.8µM* | u
O=[N+]([O-])c1cnc2ccccc2c1 | i | -2% | -4% | 2% | i | -139%
CCN(CC)S(=O)(=O)c1ccc(N2CCOCC2)c(NC(=O)c2c3c(nc4ccccc24)CCC3)c1 | i | 4% | 2% | 7% | i | -4%
Cc1ccc(Sc2c(O)c3ccccc3n(C)c2=O)cc1 | i | -1% | 14% | 11% | i | -270%
COc1ccc(CN2CCNC(=O)C2CC(=O)NC2Cc3ccccc3C2)c(OC)c1 (stereo not given) | u | 0% | 4% | 3% | i | -2%
O=C(O)c1ccc(/C=N/NC(=O)C(O)(c2ccccc2)c2ccccc2)cc1 | i | -15% | 9% | -2% | i | u
Cc1ccc(NC(=O)Cn2c(O)c(N=NS(=O)(=O)c3ccc(C)cc3)c3ccccc32)cc1 | u | 21µM* | -5% | -1% | i | u
CCN(CC)S(=O)(=O)c1ccc(N2CCOCC2)c(NC(=O)COc2ccccc2C)c1 | i | 7% | -9% | -7% | i | -43%
COc1ccc(-n2nnnc2SCC(=O)Nc2nc3c(s2)CCCC3)cc1 | i | 16% | 18µM* | -21% | i | -6%
Cc1cccn2c(=O)c3cc(C#N)c(=O)n(-c4nnc(SCc5ccc(F)cc5)s4)c3nc12 | i | x | x | x | i | x
O=C(c1ccccc1)C(CN1CCCCC1)c1ccccc1 (stereo not given) | 15µM* | 4.1µM* | 10µM* | 2.6µM* | 5.8µM* | 1.5µM*
SMILES | KB-V1 cytotox | MCF10A rerep | HT1080 IDH1KD tx | HT1080NT lethal | KB-3-1 cytotox | SW480 rereplic
O=C(CN(c1cccc(C(F)(F)F)c1)S(=O)(=O)c1ccc(Cl)c([N+](=O)[O-])c1)NCc1ccccc1 | i | 3.7µM* | -2% | -1% | i | 13µM*
Cn1c(C(=O)N2CCCC(C(=O)NCCCSC3CCCCC3)C2)cc2sccc21 (stereo not given) | 8.2µM* | 24% | -13% | -4% | i | 0%
Cc1ccc(-c2nnc(Nc3cccc(O)c3)c3ccccc23)cc1S(=O)(=O)N1CCCCC1 | i | x | x | x | i | x
Cc1ccccc1NC(=O)CSc1nc2ccc(NC(=O)CCc3ccccc3)cc2s1 | i | x | x | x | i | x
Cc1ccc2c(CC(=O)OCC(=O)N(CC(C)C)c3c(N)n(Cc4ccccc4)c(=O)[nH]c3=O)coc2c1 | i | u | -16% | u | i | 6.5µM*
CC(=O)c1ccc(NC2=C(N3CCOCC3)C(=O)c3ccccc3C2=O)cc1 | 26µM* | 0% | u | u | i | 3%
Cc1cccc(N2CCN(Cc3cn(C)nc3-c3ccccc3F)CC2)n1 | u | 7.3µM* | 1.8µM* | u | 5.8µM* | 3.3µM*
C/C(=N\NC(=O)C(=O)Nc1cc(Cl)ccc1Cl)c1ccncc1 | i | 16% | 1% | 5% | i | -3%
CCc1cc(-c2n[nH]c(=S)n2-c2ccccc2C)cs1 | 18µM* | -3% | u | 11µM* | i | u
CCCCNS(=O)(=O)c1cc(-c2nn(C)c(=O)c3ccccc23)ccc1C | u | 2% | u | -20% | 16µM* | u
CC(=O)N1CCc2cc(Br)cc(S(=O)(=O)N3CCN(c4cccc(C(F)(F)F)c4)CC3)c21 | i | x | x | x | i | x
COc1ccc(CCNC(=O)c2ccc3c(c2)N(Cc2cc(C)ccc2C)C(=O)c2ccccc2S3=O)cc1OC (stereo not given) | i | x | x | x | i | x
O=C(O)CC1(CC(=O)NCc2ccc(Cl)cc2)CCCCC1 | i | 21µM* | 0% | 7% | i | 2%
CCC1Sc2ccc(S(=O)(=O)N3CCN(c4ccccc4)CC3)cc2NC1=O (stereo not given) | i | 21µM* | 5% | 9% | i | u
CN1c2ccccc2N(C)C1(C)c1ccccc1 | i | u | u | u | i | 5.8µM*
COc1cc2c(cc1OC)C(c1ccc(SC)cc1)CC(=O)N2 (stereo not given) | i | 4.6µM* | -5% | 0% | i | -36%
CCN(CC)c1ccc(N=Cc2ccccc2[N+](=O)[O-])cc1 | i | u | u | -26% | i | 2.6µM*
COC(=O)c1c(NC(=O)COC(=O)[C@@H](NS(=O)(=O)c2ccc(C)cc2)C(C)C)sc2c1CCC2 | u | 0% | -2% | -3% | i | 0%
CCN(CC)CCNC(=O)C(=O)Nc1ccc2c(c1)N(S(=O)(=O)c1cccs1)CCC2 | i | u | u | u | i | 5.2µM*
COc1ccc(-c2cc3nc(C)c(CCC(=O)NC4CCCCC4)c(C)n3n2)c(OC)c1 | i | x | x | x | i | x
c1cncc(-c2nc(NCCCN3CCOCC3)c3c4c(sc3n2)CCC4)c1 | i | 10% | u | 18µM* | u | 3%
CC(C)c1nnc(NC(=O)CC(C)c2ccccc2)s1 (stereo not given) | i | -1% | -4% | -9% | i | 5%
